In PubChem BioAssay AID1159580 (chemical genetic matrix, 2015):
Out of some 5,500 compounds screened, about 2,000 (36%) were called active. Not shown: some 18% with an inconclusive outcome. Rule as the data show it: active = normalized growth mostly below about 0.91 (no sharp cut-off); inconclusive = no clear call, values can overlap the other calls; inactive = mostly above about 0.92. The list shows a part of the results.

Test: chemical genetic growth profiling, strain panel (AID 1159580);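 also: tested at 20 µM; growth read once vehicle control cultures reached saturation at 30 °C; 1 = growth at the plate median or of vehicle wells; lower values mean less growth of the strain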
Details: growth OD

Measured: normalized growth

CCCC(=O)Nc1ncnc2c1ncn2C1O[C@@H]2COP(=O)(O)O[C@H]2[C@H]1OC(=O)CCC (stereo not given in full)
inactive: S. cerevisiae deletion strains, locus YJR066W, strain TOR1, active compounds read low 0.97 | S. cerevisiae deletion strains, locus YKL009W, strain mrt4, active compounds read low 1.01 | S. cerevisiae deletion strains, locus YKL068W, active compounds read low 1.03 | S. cerevisiae deletion strains, locus YKL085W, strain MDH1 (second series), active compounds read low 1.01 | S. cerevisiae deletion strains, locus YKL085W, strain MDH1, active compounds read low 1.01 | S. cerevisiae deletion strains, locus YKL160W, strain elf1, active compounds read low 0.999 | S. cerevisiae deletion strains, locus YKL190W, strain CNB1, active compounds read low 1.01 | S. cerevisiae deletion strains, locus YKR001C, strain vps1, active compounds read low 1.04 | S. cerevisiae deletion strains, locus YKR026C, strain gcn3, active compounds read low 0.979 | S. cerevisiae deletion strains, locus YKR091W, strain srl3, active compounds read low 0.989 | S. cerevisiae deletion strains, locus YLL001W, strain dnm1, active compounds read low 0.967 | S. cerevisiae deletion strains, locus YLL026W, active compounds read low 0.985 | S. cerevisiae deletion strains, locus YLL041C, strain sdh2, active compounds read low 0.98 | S. cerevisiae deletion strains, locus YLR027C, strain aat2, active compounds read low 0.999 | S. cerevisiae deletion strains, locus YLR039C, strain RIC1, active compounds read low 1.02 | S. cerevisiae deletion strains, locus YLR058C, strain SHM2, active compounds read low 1.01 | S. cerevisiae deletion strains, locus YLR102C, strain apc9, active compounds read low 1.01 | S. cerevisiae deletion strains, locus YLR113W, strain HOG1, active compounds read low 1.01 | S. cerevisiae deletion strains, locus YLR221C, strain rsa3, active compounds read low 0.945 | S. cerevisiae deletion strains, locus YLR258W, strain gsy2, active compounds read low 0.965 | S. cerevisiae deletion strains, locus YLR262C, strain YPT6 (second series), active compounds read low 0.984 | S. cerevisiae deletion strains, locus YLR262C, strain YPT6, active compounds read low 1.04 | S. cerevisiae deletion strains, locus YLR268W, strain sec22, active compounds read low 1.03 | S. cerevisiae deletion strains, locus YLR320W, strain mms22, active compounds read low 0.949 | S. cerevisiae deletion strains, locus YLR330W, strain CHS5, active compounds read low 1.01 | S. cerevisiae deletion strains, locus YLR342W, strain FKS1 (second series), active compounds read low 1 | S. cerevisiae deletion strains, locus YLR342W, strain FKS1, active compounds read low 0.992 | S. cerevisiae deletion strains, locus YLR357W, strain rsc2, active compounds read low 1 | S. cerevisiae deletion strains, locus YLR370C, strain arc18, active compounds read low 0.952 | S. cerevisiae deletion strains, locus YLR371W, strain rom2, active compounds read low 1.02 | S. cerevisiae deletion strains, locus YLR384C, strain iki3, active compounds read low 0.976 | S. cerevisiae deletion strains, locus YLR418C, strain cdc73, active compounds read low 1.04 | S. cerevisiae deletion strains, locus YML016C, strain PPZ1, active compounds read low 1.01 | S. cerevisiae deletion strains, locus YML032C, strain rad52, active compounds read low 1.03 | S. cerevisiae deletion strains, locus YML120C, strain ndi1, active compounds read low 0.962 | S. cerevisiae deletion strains, locus YML124C, strain tub3, active compounds read low 1.01 | S. cerevisiae deletion strains, locus YMR058W, strain fet3, active compounds read low 0.986 | S. cerevisiae deletion strains, locus YMR078C, strain ctf18, active compounds read low 1.03 | S. cerevisiae deletion strains, locus YMR125W, strain sto1, active compounds read low 0.971 | S. cerevisiae deletion strains, locus YMR129W, active compounds read low 0.991 | S. cerevisiae deletion strains, locus YMR205C, strain PFK2, active compounds read low 0.98 | S. cerevisiae deletion strains, locus YMR223W, strain ubp8, active compounds read low 1.03 | S. cerevisiae deletion strains, locus YMR231W, strain pep5, active compounds read low 0.988 | S. cerevisiae deletion strains, locus YMR263W, strain SAP30, active compounds read low 1 | S. cerevisiae deletion strains, locus YMR307W, strain GAS1, active compounds read low 0.995 | S. cerevisiae deletion strains, locus YNL067W, strain RPL9B, active compounds read low 1 | S. cerevisiae deletion strains, locus YNL071W, strain lat1, active compounds read low 0.987 | S. cerevisiae deletion strains, locus YNL128W, strain TEP1, active compounds read low 1.02 | S. cerevisiae deletion strains, locus YNL153C, strain GIM3, active compounds read low 1 | S. cerevisiae deletion strains, locus YNL183C, strain NPR1, active compounds read low 0.969 | S. cerevisiae deletion strains, locus YNL209W, strain ssb2, active compounds read low 0.982 | S. cerevisiae deletion strains, locus YNL233W, strain BNI4, active compounds read low 0.999 | S. cerevisiae deletion strains, locus YNL248C, strain rpa49, active compounds read low 1.02 | S. cerevisiae deletion strains, locus YNL250W, strain rad50, active compounds read low 1.03 | S. cerevisiae deletion strains, locus YNL271C, strain bni1, active compounds read low 1.02 | S. cerevisiae deletion strains, locus YNL298W, strain CLA4, active compounds read low 1.02 | S. cerevisiae deletion strains, locus YNL307C, strain MCK1, active compounds read low 1.03 | S. cerevisiae deletion strains, locus YNL322C, strain KRE1 (second series), active compounds read low 0.975 | S. cerevisiae deletion strains, locus YNR049C, strain mso1, active compounds read low 0.981 | S. cerevisiae deletion strains, locus YNR052C, strain pop2, active compounds read low 1.02 | S. cerevisiae deletion strains, locus YOL006C, strain TOP1, active compounds read low 1.03 | S. cerevisiae deletion strains, locus YOL012C, strain htz1 0.919 | S. cerevisiae deletion strains, locus YOL147C, strain pex11, active compounds read low 1.02 | S. cerevisiae deletion strains, locus YOR001W, strain rrp6, active compounds read low 1.02 | S. cerevisiae deletion strains, locus YOR061W, strain CKA2, active compounds read low 1.02 | S. cerevisiae deletion strains, locus YOR069W, strain VPS5, active compounds read low 1 | S. cerevisiae deletion strains, locus YOR070C, strain gyp1, active compounds read low 0.988 | S. cerevisiae deletion strains, locus YOR080W, strain dia2, active compounds read low 0.983 | S. cerevisiae deletion strains, locus YOR083W, strain WHI5, active compounds read low 0.986 | S. cerevisiae deletion strains, locus YOR106W, strain vam3, active compounds read low 0.982 | S. cerevisiae deletion strains, locus YOR136W, strain idh2, active compounds read low 1.02 | S. cerevisiae deletion strains, locus YOR144C, strain elg1, active compounds read low 1.02 | S. cerevisiae deletion strains, locus YOR184W, strain ser1, active compounds read low 1.02 | S. cerevisiae deletion strains, locus YOR231W, strain MKK1, active compounds read low 1.03 | S. cerevisiae deletion strains, locus YOR265W, strain rbl2, active compounds read low 0.978 | S. cerevisiae deletion strains, locus YOR270C, strain vph1, active compounds read low 0.983 | S. cerevisiae deletion strains, locus YOR290C, strain snf2, active compounds read low 0.961 | S. cerevisiae deletion strains, locus YOR316C, strain cot1, active compounds read low 1.02 | S. cerevisiae deletion strains, locus YPL051W, strain arl3, active compounds read low 0.997 | S. cerevisiae deletion strains, locus YPL078C, strain atp4, active compounds read low 0.99 | S. cerevisiae deletion strains, locus YPL106C, strain sse1, active compounds read low 0.941 | S. cerevisiae deletion strains, locus YPL240C, strain hsp82, active compounds read low 0.994 | S. cerevisiae deletion strains, locus YPL241C, strain CIN2, active compounds read low 1.01 | S. cerevisiae deletion strains, locus YPL256C, strain CLN2, active compounds read low 1.06 | S. cerevisiae deletion strains, locus YPR119W, strain clb2, active compounds read low 1.02 | S. cerevisiae deletion strains, locus YPR141C, strain kar3, active compounds read low 1.01 | S. cerevisiae deletion strains, locus YPR163C, strain tif3, active compounds read low 1.03 | S. cerevisiae deletion strains, locus YPR167C, strain met16, active compounds read low 1.01 | S. cerevisiae deletion strains, strain wtn01, active compounds read low 1.02 | S. cerevisiae strains, strain wild type, active compounds read low 1.01
